{"source": "PubChem BioAssay (NCI)", "note": "This is part of a sample that, as a whole, favours compounds with a hit. Of some 79,000 tested, about 15% had one in any assay. Calls of active or inactive are those of the source. Rule as the data show it: active = growth inhibition above about 70%; inactive = the rest.", "data": [{"experiment": "NCI Yeast Anticancer Drug Screen. Data for the rad50 strain (AID 155);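 also: 0% = growth of vehicle-only cultures of the same strain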", "conditions": "S. cerevisiae rad50 strain growth inhibition; at 50.0 µM; active compounds read high", "outline": "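Relative growth inhibition (compound vs vehicle) was measured in yeast with a defined repair-gene alteration.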", "values": [{"smiles": "COC1OC(CO)C(O)C2OCCOCCOC3C(OC)OC(CO)C(O)C3OCCOCCOC12", "note": "(stereo not given)", "growth inhibition": "-2.65% (inactive)"}, {"smiles": "CCCN(CCC)CCCCCCCCN", "growth inhibition": "29.1% (inactive)"}, {"smiles": "[O-][n+]1c(CN2CCCCC2)nc2cccc3c2c1-c1ccccc1-3", "growth inhibition": "33.4% (inactive)"}, {"smiles": "COC(=O)C1OC(O[C@H]2CC[C@]3(C)[C@H]4CC=C5[C@@H]6CC(C)(C)CC[C@]6(C(=O)OC6OCC(O)C(O)C6OC6OC(C)C(OC7OCC(O)C(O)C7O)C(OC7OCC(O)(CO)C7O)C6O)[C@H](O)C[C@@]5(C)[C@]4(C)CC[C@H]3C2(C)C)C(O)C(O)C1O", "note": "(stereo not given in full)", "growth inhibition": "16.1% (inactive)"}, {"smiles": "CC(C)(C)C(O)CC(O)(C(F)(F)F)C(F)(F)F", "note": "(stereo not given)", "growth inhibition": "-2.45% (inactive)"}, {"smiles": "OC(c1ccncc1)(c1ccc(Cl)cc1)c1cccs1", "note": "(stereo not given)", "growth inhibition": "6.35% (inactive)"}, {"smiles": "O=C(C[n+]1ccncc1)c1ccc2c(c1)CCCC2", "growth inhibition": "-8.7% (inactive)"}, {"smiles": "COC(=O)C1(C2CCc3cc(OC)ccc3C2=O)NC(=S)NC(=O)C1C#N", "note": "(stereo not given)", "growth inhibition": "-2.8% (inactive)"}, {"smiles": "N#C/C(=C\\c1cc(Br)cc(Br)c1O)c1ccc([N+](=O)[O-])cc1", "growth inhibition": "-2.7% (inactive)"}, {"smiles": "N#CC(CCc1ccccc1)(c1ccccc1)c1ccccc1", "growth inhibition": "-15.5% (inactive)"}, {"smiles": "CCOC(=O)c1nc2ccc(C(F)(F)F)cc2nc1NCc1ccc(F)cc1", "growth inhibition": "-13.9% (inactive)"}, {"smiles": "CN(C)CCNC1=CC(=O)c2nc3ccccc3c3ccnc1c23", "growth inhibition": "37% (inactive)"}, {"smiles": "C[C@H](CCc1nc(C#N)c(N)o1)[C@H]1CC[C@H]2[C@@H]3[C@@H](O)CC4C[C@@H](O)CC[C@]4(C)[C@H]3C[C@@H](O)[C@]12C", "note": "(stereo not given in full)", "growth inhibition": "26.4% (inactive)"}, {"smiles": "FC(F)(F)c1ccc(C2ON=C(c3ccccc3)N2C23CC4CC(CC(C4)C2)C3)cc1", "note": "(stereo not given)", "growth inhibition": "17.1% (inactive)"}, {"smiles": "Fc1ccc(NC(=S)NCCN2CCCC2)cc1", "growth inhibition": "3.9% (inactive)"}, {"smiles": "C/C=C/C(=O)N(CC)CC", "growth inhibition": "9% (inactive)"}, {"smiles": "CC1CC[N-]C(N)N1.CC1CC[N-]C(N)N1.[Cl][Pd][Cl]", "note": "(stereo not given)", "growth inhibition": "-3.5% (inactive)"}, {"smiles": "NNC(=O)NN1C(=O)c2cc(S(=O)(=O)O)cc3c(N)c(S(=O)(=O)O)cc(c23)C1=O", "growth inhibition": "35.2% (inactive)"}, {"smiles": "O=c1[nH]cc(CNC2CCCCC2)c(=O)[nH]1", "growth inhibition": "21.5% (inactive)"}, {"smiles": "CCOC(Nc1ccccc1[N+](=O)[O-])C(=O)c1ccccc1", "note": "(stereo not given)", "growth inhibition": "21.4% (inactive)"}, {"smiles": "O=S(=O)(O)SCCCNCCCCCCCCNCCCSS(=O)(=O)O", "growth inhibition": "-18.6% (inactive)"}, {"smiles": "COc1ccc2c(c1)C=C(C(C)(C)C)NS2(=O)=O", "growth inhibition": "23.6% (inactive)"}, {"smiles": "CCN(CC)c1ccc(/C=N\\NC(=S)N/N=C/c2ccc(N(CC)CC)cc2)cc1", "growth inhibition": "-2.3% (inactive)"}, {"smiles": "CCCCCCCCCCCCCCCC(=O)N(CCCCCCCCCCC(=O)O)CC(O)C(O)C(OC1OC(CO)C(O)C(O)C1O)C(O)CO", "note": "(stereo not given)", "growth inhibition": "-8.15% (inactive)"}, {"smiles": "CCOC(=O)c1cnc(SC)nc1Nc1ccc(Cl)cc1", "growth inhibition": "-13.8% (inactive)"}, {"smiles": "CCCCCCCCSC1=NS(=O)(=O)c2ccccc21", "growth inhibition": "64% (inactive)"}, {"smiles": "Cc1nc(C)c(C(=O)NNC(=O)Cc2ccccc2)cc1C(=O)NNC(=O)Cc1ccccc1", "growth inhibition": "-32% (inactive)"}, {"smiles": "O=C(C(c1ccccc1)C(C(=O)N(Cc1ccccc1)Cc1ccccc1)c1ccccc1)N(Cc1ccccc1)Cc1ccccc1", "note": "(stereo not given)", "growth inhibition": "-44.8% (inactive)"}, {"smiles": "CCCC(CCC)(C(=O)OCC)C(=O)OCC", "growth inhibition": "1.45% (inactive)"}, {"smiles": "CCCCOC(=O)c1ccc(OC(=O)Nc2ccccc2)cc1", "growth inhibition": "11.2% (inactive)"}, {"smiles": "O=C(NC12CC3CC(CC(C3)C1)C2)C(=O)c1c[nH]c2ccc(Br)cc12", "growth inhibition": "-21.9% (inactive)"}, {"smiles": "O=C1C(=Cc2ccc(Cl)c(Cl)c2)C([O-])=C([P+](c2ccccc2)(c2ccccc2)c2ccccc2)C([O-])=C1[P+](c1ccccc1)(c1ccccc1)c1ccccc1", "growth inhibition": "-4.6% (inactive)"}, {"smiles": "N#C/C(=N/Nc1nc[nH]c1C(N)=O)C(=O)Nc1ccccc1", "growth inhibition": "8.6% (inactive)"}, {"smiles": "CCOC(=O)C(C(=O)OCC)C(=O)c1cc(OC)c(OC)c(OC)c1", "growth inhibition": "4.55% (inactive)"}, {"smiles": "Cc1cc(C(N)=O)c(C(N)=O)c(Cl)n1", "growth inhibition": "2.35% (inactive)"}, {"smiles": "O=C(/C(N=Nc1ccccc1)=C(\\O)c1ccccc1)c1ccccc1", "growth inhibition": "-8.15% (inactive)"}, {"smiles": "CN(C)CCSSCCN(C)C", "growth inhibition": "-7.55% (inactive)"}, {"smiles": "CCCCOC(=O)C1CC2OC2CC1C(=O)OCCOCCOC(=O)C1CC2OC2CC1C(=O)OCCCC", "note": "(stereo not given)", "growth inhibition": "-18.3% (inactive)"}, {"smiles": "c1cc2[nH]snc2c2cncc12", "growth inhibition": "12.5% (inactive)"}, {"smiles": "COCCN(CCOC)C1C2=C(CCCC2)OS(=O)(=O)C1c1ccccc1", "note": "(stereo not given)", "growth inhibition": "26.9% (inactive)"}]}, {"experiment": "NCI Yeast Anticancer Drug Screen. Data for the mec2-1 strain (AID 157)", "conditions": "S. cerevisiae mec2-1 strain, at 50.0 µM, active compounds read high", "outline": "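Yeast mec2-1 mutant treated with compound. Readout: growth inhibition vs vehicle controls.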", "values": [{"smiles": "COC1OC(CO)C(O)C2OCCOCCOC3C(OC)OC(CO)C(O)C3OCCOCCOC12", "note": "(stereo not given)", "growth inhibition": "-4.4% (inactive)"}, {"smiles": "CCCN(CCC)CCCCCCCCN", "growth inhibition": "-13.2% (inactive)"}, {"smiles": "[O-][n+]1c(CN2CCCCC2)nc2cccc3c2c1-c1ccccc1-3", "growth inhibition": "12.3% (inactive)"}, {"smiles": "COC(=O)C1OC(O[C@H]2CC[C@]3(C)[C@H]4CC=C5[C@@H]6CC(C)(C)CC[C@]6(C(=O)OC6OCC(O)C(O)C6OC6OC(C)C(OC7OCC(O)C(O)C7O)C(OC7OCC(O)(CO)C7O)C6O)[C@H](O)C[C@@]5(C)[C@]4(C)CC[C@H]3C2(C)C)C(O)C(O)C1O", "note": "(stereo not given in full)", "growth inhibition": "-10.3% (inactive)"}, {"smiles": "CC(C)(C)C(O)CC(O)(C(F)(F)F)C(F)(F)F", "note": "(stereo not given)", "growth inhibition": "-21.1% (inactive)"}, {"smiles": "OC(c1ccncc1)(c1ccc(Cl)cc1)c1cccs1", "note": "(stereo not given)", "growth inhibition": "11.2% (inactive)"}, {"smiles": "O=C(C[n+]1ccncc1)c1ccc2c(c1)CCCC2", "growth inhibition": "10.8% (inactive)"}, {"smiles": "COC(=O)C1(C2CCc3cc(OC)ccc3C2=O)NC(=S)NC(=O)C1C#N", "note": "(stereo not given)", "growth inhibition": "-4.45% (inactive)"}, {"smiles": "N#C/C(=C\\c1cc(Br)cc(Br)c1O)c1ccc([N+](=O)[O-])cc1", "growth inhibition": "-10.9% (inactive)"}, {"smiles": "N#CC(CCc1ccccc1)(c1ccccc1)c1ccccc1", "growth inhibition": "-9.05% (inactive)"}, {"smiles": "CCOC(=O)c1nc2ccc(C(F)(F)F)cc2nc1NCc1ccc(F)cc1", "growth inhibition": "7.6% (inactive)"}, {"smiles": "CN(C)CCNC1=CC(=O)c2nc3ccccc3c3ccnc1c23", "growth inhibition": "14.2% (inactive)"}, {"smiles": "C[C@H](CCc1nc(C#N)c(N)o1)[C@H]1CC[C@H]2[C@@H]3[C@@H](O)CC4C[C@@H](O)CC[C@]4(C)[C@H]3C[C@@H](O)[C@]12C", "note": "(stereo not given in full)", "growth inhibition": "9.8% (inactive)"}, {"smiles": "FC(F)(F)c1ccc(C2ON=C(c3ccccc3)N2C23CC4CC(CC(C4)C2)C3)cc1", "note": "(stereo not given)", "growth inhibition": "4.1% (inactive)"}, {"smiles": "Fc1ccc(NC(=S)NCCN2CCCC2)cc1", "growth inhibition": "34.2% (inactive)"}, {"smiles": "C/C=C/C(=O)N(CC)CC", "growth inhibition": "-4.25% (inactive)"}, {"smiles": "CC1CC[N-]C(N)N1.CC1CC[N-]C(N)N1.[Cl][Pd][Cl]", "note": "(stereo not given)", "growth inhibition": "-0.4% (inactive)"}, {"smiles": "NNC(=O)NN1C(=O)c2cc(S(=O)(=O)O)cc3c(N)c(S(=O)(=O)O)cc(c23)C1=O", "growth inhibition": "-3.05% (inactive)"}, {"smiles": "O=c1[nH]cc(CNC2CCCCC2)c(=O)[nH]1", "growth inhibition": "-9.35% (inactive)"}, {"smiles": "CCOC(Nc1ccccc1[N+](=O)[O-])C(=O)c1ccccc1", "note": "(stereo not given)", "growth inhibition": "8.05% (inactive)"}, {"smiles": "O=S(=O)(O)SCCCNCCCCCCCCNCCCSS(=O)(=O)O", "growth inhibition": "-8.85% (inactive)"}, {"smiles": "COc1ccc2c(c1)C=C(C(C)(C)C)NS2(=O)=O", "growth inhibition": "-22.6% (inactive)"}, {"smiles": "CCN(CC)c1ccc(/C=N\\NC(=S)N/N=C/c2ccc(N(CC)CC)cc2)cc1", "growth inhibition": "0.85% (inactive)"}, {"smiles": "CCCCCCCCCCCCCCCC(=O)N(CCCCCCCCCCC(=O)O)CC(O)C(O)C(OC1OC(CO)C(O)C(O)C1O)C(O)CO", "note": "(stereo not given)", "growth inhibition": "-23.6% (inactive)"}, {"smiles": "CCOC(=O)c1cnc(SC)nc1Nc1ccc(Cl)cc1", "growth inhibition": "-9.4% (inactive)"}, {"smiles": "CCCCCCCCSC1=NS(=O)(=O)c2ccccc21", "growth inhibition": "28.6% (inactive)"}, {"smiles": "Cc1nc(C)c(C(=O)NNC(=O)Cc2ccccc2)cc1C(=O)NNC(=O)Cc1ccccc1", "growth inhibition": "1.35% (inactive)"}, {"smiles": "O=C(C(c1ccccc1)C(C(=O)N(Cc1ccccc1)Cc1ccccc1)c1ccccc1)N(Cc1ccccc1)Cc1ccccc1", "note": "(stereo not given)", "growth inhibition": "7% (inactive)"}, {"smiles": "CCCC(CCC)(C(=O)OCC)C(=O)OCC", "growth inhibition": "6.15% (inactive)"}, {"smiles": "CCCCOC(=O)c1ccc(OC(=O)Nc2ccccc2)cc1", "growth inhibition": "6% (inactive)"}, {"smiles": "O=C(NC12CC3CC(CC(C3)C1)C2)C(=O)c1c[nH]c2ccc(Br)cc12", "growth inhibition": "-20.3% (inactive)"}, {"smiles": "O=C1C(=Cc2ccc(Cl)c(Cl)c2)C([O-])=C([P+](c2ccccc2)(c2ccccc2)c2ccccc2)C([O-])=C1[P+](c1ccccc1)(c1ccccc1)c1ccccc1", "growth inhibition": "-44.6% (inactive)"}, {"smiles": "N#C/C(=N/Nc1nc[nH]c1C(N)=O)C(=O)Nc1ccccc1", "growth inhibition": "20.9% (inactive)"}, {"smiles": "CCOC(=O)C(C(=O)OCC)C(=O)c1cc(OC)c(OC)c(OC)c1", "growth inhibition": "10.6% (inactive)"}, {"smiles": "Cc1cc(C(N)=O)c(C(N)=O)c(Cl)n1", "growth inhibition": "-7.35% (inactive)"}, {"smiles": "O=C(/C(N=Nc1ccccc1)=C(\\O)c1ccccc1)c1ccccc1", "growth inhibition": "-9.7% (inactive)"}, {"smiles": "CN(C)CCSSCCN(C)C", "growth inhibition": "-5.65% (inactive)"}, {"smiles": "CCCCOC(=O)C1CC2OC2CC1C(=O)OCCOCCOC(=O)C1CC2OC2CC1C(=O)OCCCC", "note": "(stereo not given)", "growth inhibition": "-6.45% (inactive)"}, {"smiles": "c1cc2[nH]snc2c2cncc12", "growth inhibition": "9.2% (inactive)"}, {"smiles": "COCCN(CCOC)C1C2=C(CCCC2)OS(=O)(=O)C1c1ccccc1", "note": "(stereo not given)", "growth inhibition": "-4.75% (inactive)"}]}]}
